Outcome and AC50 data for 18 molecules are collected here from PubChem BioAssay (EPA / NIEHS).

Assay [1] in a line: ACEA_AR_agonist_AUC_viability: ACEA Biosciences xCELLigence Real-Time Cell Analysis on Androgen Receptor Agonism for Viability (AID 2283775).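 As to AC50: viability read 80 hours after compound addition.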 Put shortly: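 Read-out is area under the impedance curve at 80 h post-dose in 22Rv1 cells, with DMSO as baseline and signal loss taken as reduced viability. Compounds ran in duplicate from 100 uM final.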
Assay [2] in a line: ACEA_AR_antagonist_AUC_viability: ACEA Biosciences xCELLigence Real-Time Cell Analysis on Androgen Receptor Antagonism for Viability (AID 2283776).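 Also: area under impedance growth curve at 80 h after dosing as viability; hits lower the growth signal relative to DMSO meaning cytotoxicity.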 Put shortly:
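22Rv1 human prostate cancer cells were seeded on electrode plates, monitored overnight, then exposed to eight 1:4 dilutions from 100 uM final. Impedance-based growth kinetics at 80 h gave an AUC viability endpoint normalized to DMSO.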

Assay [3] in a line: ACEA_ER_AUC_viability: ACEA Biosciences xCELLigence Real-Time Cell Analysis on Estrogen Receptor Agonism for Viability (AID 2283782).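 Also: continuous compound exposure with impedance area under curve over 80 h; hit means loss of impedance signal meaning reduced cell growth or viability.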 In short, it runs like this: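 T-47D human breast cells in phenol red-free RPMI1640 with 10% charcoal-stripped FBS were dosed with an 8-point 1:4 dilution series from 100 uM top final concentration, in duplicate. Impedance-based growth was followed for 80 h; AUC analysed versus DMSO.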

Assay [4] deals with zebrafish Estrogen Receptor (ESR2B), gene 317733. Kind of assay: ATG_zfER2b_XSP1: Attagene TRANS-FACTORIAL Multi-Species (XSP1) HepG2 Assay for zebrafish Estrogen Receptor (ESR2B) (AID 2283773). In short, it runs like this:
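HepG2 cells transiently transfected with multiple GAL4-UAS reporter units expressing chimeric zebrafish ER2b-Gal4; 24 h chemical exposure with 3 nM 6-alpha-fluorotestosterone present. Reporter mRNA measured by RT-PCR and capillary electrophoresis; gain of signal fitted versus DMSO.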

Assay [5] relates to frog Estrogen Receptor (ESR2), gene 100174814. Kind of assay: ATG_frER2_XSP1: Attagene TRANS-FACTORIAL Multi-Species (XSP1) HepG2 Assay for frog Estrogen Receptor (ESR2) (AID 2283774). Put shortly:
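HepG2 cells transiently transfected with GAL4-UAS multiplexed reporter units expressing chimeric NR-Gal4 proteins; reporter mRNA measured 24 h after dosing by RT-PCR, FAM labeling, HpaI digestion and capillary electrophoresis. Gain-of-signal relative to DMSO; 3 nM 6-alpha-fluorotestosterone present.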

Assay [6] has as its system frog Estrogen Receptor (ESR1), gene 398734. Kind of assay: ATG_frER1_XSP1: Attagene TRANS-FACTORIAL Multi-Species (XSP1) HepG2 Assay for frog Estrogen Receptor (ESR1) (AID 2283777). Put shortly:
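Read-out: fluorescent reporter mRNA via RT-PCR, HpaI digestion and capillary electrophoresis, after 24 h chemical exposure of transiently transfected human HepG2 cells expressing exogenous NR-Gal4 chimeras. DMSO served as baseline for positive-direction fitting.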

In assay [7] the target is chicken Estrogen Receptor (ESR1), ESR1 (gene 396099) (UniProt P06212). Kind of assay: ATG_chERa_XSP1: Attagene TRANS-FACTORIAL Multi-Species (XSP1) HepG2 Assay for chicken Estrogen Receptor (ESR1) (AID 2283779). Put shortly:
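HepG2 cells transiently transfected with multiplexed GAL4-UAS reporter units expressing chimeric NR-Gal4 proteins; 3 nM 6-alpha-fluorotestosterone present. Reporter mRNA measured 24 h after dosing by RT-PCR, FAM labelling, HpaI digest and capillary electrophoresis; gain of signal versus DMSO.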

Assay [8] has as its system turtle Estrogen Receptor (ESR1), gene 101933533. In words: ATG_trERa_XSP1: Attagene TRANS-FACTORIAL Multi-Species (XSP1) HepG2 Assay for turtle Estrogen Receptor (ESR1) (AID 2283781). In short, it runs like this: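 HepG2 cells transiently transfected with GAL4-UAS reporter units and chimeric NR-Gal4 constructs, dosed for 24 h with 3 nM 6-alpha-fluorotestosterone present. Reporter mRNA was quantified by RT-PCR, fluorescent labelling and capillary electrophoresis, with gain of signal fitted relative to DMSO.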

Assay [9] has as its target AR (gene 367) (UniProt P10275). Kind of assay: ACEA_AR_agonist_80hr: ACEA Biosciences xCELLigence Real-Time Cell Analysis on Androgen Receptor Agonism for Proliferation (AID 2283783).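 Also: hits increase impedance growth signal above DMSO baseline.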 In short, it runs like this: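 22Rv1 human prostate cancer cells were seeded after preconditioning in assay medium and monitored overnight, then dosed in an eight-point 1:4 dilution series from 100 uM (≤0.5% DMSO). Impedance-based growth was read at 80 h, gain-of-signal versus DMSO.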

Assay [10] is described as follows: STM_H9_NormalizedViability: Cytotoxicity Assessment at 120 hours in the Stemina devTOX quickPredict H9 human embryonic stem cell (hESC)-based Assay (AID 2283784). Put shortly:
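Undifferentiated H9 hESCs kept pluripotent were exposed to compound, with media and chemical replaced every 24h. CellTiter-Fluor protease-substrate fluorescence was background-corrected and normalized per plate to the 0.1% DMSO vehicle; signal loss indicates reduced viability.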

Assay [11] addresses AR (gene 367) (UniProt P10275). Kind of assay: ACEA_AR_antagonist_80hr: ACEA Biosciences xCELLigence Real-Time Cell Analysis on Androgen Receptor Antagonism for Proliferation (AID 2283787).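 Also: hits lower the impedance growth signal relative to DMSO.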 Put shortly: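 Impedance readout (RT-CES), 80 h post-dose; loss-of-signal vs DMSO baseline. 22Rv1 cells in assay medium. Compounds: 8-pt 1:4 series, max 100 uM final, up to 0.5% DMSO; n = 2.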

The nature of assay [12]: ATG_M_06_XSP1: Attagene TRANS-FACTORIAL Multi-Species (XSP1) HepG2 Assay for M06 Transcription Factor (Internal Marker) (AID 2283790). In short, it runs like this: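 Transfected HepG2 multi-reporter system treated 24 h in the presence of 3 nM 6-alpha-fluorotestosterone. The M06 internal marker transcript was quantified by RT-PCR with capillary electrophoresis as a background control, and gain of signal was scored versus DMSO.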

Assay [13] relates to zebrafish Androgen Receptor (AR), gene 100005148. In words: ATG_zfAR_XSP1: Attagene TRANS-FACTORIAL Multi-Species (XSP1) HepG2 Assay for zebrafish Androgen Receptor (AR) (AID 2283771). In short, it runs like this:
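HepG2 cells were transiently transfected with a zebrafish AR-GAL4 reporter system and partially stimulated with 3 nM 6-alpha-fluorotestosterone. Reporter mRNA was measured after 24 h dosing by RT-PCR with capillary electrophoresis, and gain-of-signal was fitted relative to DMSO.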

Assay [14] has as its system zebrafish Estrogen Receptor (ESR2A), gene 317734. In words: ATG_zfER2a_XSP1: Attagene TRANS-FACTORIAL Multi-Species (XSP1) HepG2 Assay for zebrafish Estrogen Receptor (ESR2A) (AID 2283778). In short, it runs like this:
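HepG2 cells transiently transfected with multiplexed GAL4-UAS reporter units and chimeric NR-GAL4 receptors; 24 h compound exposure with 3 nM 6-alpha-fluorotestosterone present. Reporter mRNA quantified by RT-PCR and capillary electrophoresis, gain-of-signal fitted relative to DMSO.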

For assay [15], the target named is Estrogen receptor beta (Homo sapiens) (UniProt Q92731). In words: ATG_hERb_XSP1: Attagene TRANS-FACTORIAL Multi-Species (XSP1) HepG2 Assay for human Estrogen Receptor (ESR2) (AID 2283788). Put shortly:
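Read-out: reporter mRNA induction by RT-PCR, HpaI digestion and capillary electrophoresis fluorescence, fitted in positive direction relative to DMSO baseline. Human liver HepG2 cells expressing ERβ-Gal4 fusion, dosed 24 h, medium containing 3 nM 6-alpha-fluorotestosterone.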

Assay [16] deals with zebrafish Estrogen Receptor (ESR1), esr1 (gene 259252) (UniProt P57717). In words: ATG_zfER1_XSP1: Attagene TRANS-FACTORIAL Multi-Species (XSP1) HepG2 Assay for zebrafish Estrogen Receptor (ESR1) (AID 2283772). In short, it runs like this:
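Reporter mRNA induction, gauged via RT-PCR/capillary electrophoresis fluorescence relative to DMSO controls, in HepG2 cells transiently carrying GAL4-UAS reporter units; 24 h dosing.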

For assay [17], the target named is Estrogen receptor (Homo sapiens) (UniProt P03372). Kind of assay: ATG_hERa_XSP1: Attagene TRANS-FACTORIAL Multi-Species (XSP1) HepG2 Assay for human Estrogen Receptor (ESR1) (AID 2283780). In short, it runs like this: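 HepG2 cells transiently transfected with GAL4-UAS reporter units and chimeric NR-Gal4 constructs; 24 h after dosing, reporter mRNA quantified by RT-PCR and capillary electrophoresis. Medium contained 3 nM 6-alpha-fluorotestosterone; activity fitted as gain-of-signal versus DMSO.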
Estrogen receptor (Homo sapiens), sequence (P03372 whole entry, looked up, the tested form may be a part): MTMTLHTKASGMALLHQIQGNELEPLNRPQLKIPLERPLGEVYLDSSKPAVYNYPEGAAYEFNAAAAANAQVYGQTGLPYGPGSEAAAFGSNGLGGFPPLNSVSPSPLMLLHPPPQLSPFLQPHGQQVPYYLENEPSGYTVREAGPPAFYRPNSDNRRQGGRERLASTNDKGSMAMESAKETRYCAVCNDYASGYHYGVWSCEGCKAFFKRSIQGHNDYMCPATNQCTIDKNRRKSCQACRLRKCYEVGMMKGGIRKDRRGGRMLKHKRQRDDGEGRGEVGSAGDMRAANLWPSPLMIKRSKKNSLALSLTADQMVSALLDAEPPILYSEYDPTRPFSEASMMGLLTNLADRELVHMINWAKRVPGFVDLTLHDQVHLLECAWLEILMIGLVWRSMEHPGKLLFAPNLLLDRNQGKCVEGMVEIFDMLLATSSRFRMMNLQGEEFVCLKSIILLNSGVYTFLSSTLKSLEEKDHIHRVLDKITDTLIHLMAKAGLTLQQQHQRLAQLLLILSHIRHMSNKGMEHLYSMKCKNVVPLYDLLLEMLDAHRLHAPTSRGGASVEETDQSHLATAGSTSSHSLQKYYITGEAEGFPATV

Several values for one entry are separate records, joined by “and”; a condition that tells them apart may be missing. Identical values can stand only once. Results filed as inconclusive are left out. Some structures have more than one record in an assay (separate samples or runs), and their calls can disagree. Activity calls are given as the source filed them. The calls were made as follows: active = hit-call score of the fitted dose curve at least 0.9, where 1 is the maximum; inconclusive = response in the unintended direction; inactive = score below 0.9.

chicken Estrogen Receptor (ESR1), ESR1 (gene 396099), sequence (P06212 whole entry, looked up, the tested form may be a part): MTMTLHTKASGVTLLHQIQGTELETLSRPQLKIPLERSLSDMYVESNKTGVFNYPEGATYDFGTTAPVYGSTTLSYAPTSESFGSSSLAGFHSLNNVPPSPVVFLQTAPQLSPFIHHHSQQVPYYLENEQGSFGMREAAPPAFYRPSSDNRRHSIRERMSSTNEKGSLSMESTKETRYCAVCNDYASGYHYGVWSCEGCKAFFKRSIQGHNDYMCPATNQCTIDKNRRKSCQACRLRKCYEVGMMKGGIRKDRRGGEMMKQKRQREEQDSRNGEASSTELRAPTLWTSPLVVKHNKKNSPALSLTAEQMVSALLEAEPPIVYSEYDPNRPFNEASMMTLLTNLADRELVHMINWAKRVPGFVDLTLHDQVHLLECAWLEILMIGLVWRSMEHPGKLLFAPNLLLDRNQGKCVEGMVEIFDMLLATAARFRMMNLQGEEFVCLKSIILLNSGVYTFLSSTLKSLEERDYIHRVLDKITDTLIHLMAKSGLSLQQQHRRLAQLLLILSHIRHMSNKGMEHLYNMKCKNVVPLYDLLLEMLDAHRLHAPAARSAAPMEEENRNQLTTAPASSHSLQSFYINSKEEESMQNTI
AR (gene 367), sequence (P10275 whole entry, looked up): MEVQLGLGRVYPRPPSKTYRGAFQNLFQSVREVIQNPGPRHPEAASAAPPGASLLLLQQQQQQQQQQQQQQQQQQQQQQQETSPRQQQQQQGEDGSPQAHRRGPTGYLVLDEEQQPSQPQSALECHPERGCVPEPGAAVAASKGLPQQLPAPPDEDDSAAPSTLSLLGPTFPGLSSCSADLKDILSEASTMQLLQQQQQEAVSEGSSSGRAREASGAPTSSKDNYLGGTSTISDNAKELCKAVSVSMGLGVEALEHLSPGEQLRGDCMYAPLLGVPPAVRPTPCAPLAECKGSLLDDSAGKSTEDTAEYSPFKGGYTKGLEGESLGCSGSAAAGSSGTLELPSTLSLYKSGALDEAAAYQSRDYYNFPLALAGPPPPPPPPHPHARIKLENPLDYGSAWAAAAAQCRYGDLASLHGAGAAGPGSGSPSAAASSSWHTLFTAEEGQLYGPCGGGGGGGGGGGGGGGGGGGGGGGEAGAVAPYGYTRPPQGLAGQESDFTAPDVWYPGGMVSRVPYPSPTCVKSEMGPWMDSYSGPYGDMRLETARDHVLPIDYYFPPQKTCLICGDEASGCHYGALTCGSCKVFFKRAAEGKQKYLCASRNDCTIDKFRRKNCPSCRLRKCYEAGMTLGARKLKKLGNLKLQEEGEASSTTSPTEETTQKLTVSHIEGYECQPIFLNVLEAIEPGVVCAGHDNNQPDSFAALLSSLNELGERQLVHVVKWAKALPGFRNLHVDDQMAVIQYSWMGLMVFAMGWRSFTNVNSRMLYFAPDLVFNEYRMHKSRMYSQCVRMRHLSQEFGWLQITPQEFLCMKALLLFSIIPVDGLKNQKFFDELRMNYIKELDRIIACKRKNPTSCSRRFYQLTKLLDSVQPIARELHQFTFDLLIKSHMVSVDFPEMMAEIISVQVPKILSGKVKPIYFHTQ
Estrogen receptor beta (Homo sapiens), sequence (Q92731 whole entry, looked up, the tested form may be a part): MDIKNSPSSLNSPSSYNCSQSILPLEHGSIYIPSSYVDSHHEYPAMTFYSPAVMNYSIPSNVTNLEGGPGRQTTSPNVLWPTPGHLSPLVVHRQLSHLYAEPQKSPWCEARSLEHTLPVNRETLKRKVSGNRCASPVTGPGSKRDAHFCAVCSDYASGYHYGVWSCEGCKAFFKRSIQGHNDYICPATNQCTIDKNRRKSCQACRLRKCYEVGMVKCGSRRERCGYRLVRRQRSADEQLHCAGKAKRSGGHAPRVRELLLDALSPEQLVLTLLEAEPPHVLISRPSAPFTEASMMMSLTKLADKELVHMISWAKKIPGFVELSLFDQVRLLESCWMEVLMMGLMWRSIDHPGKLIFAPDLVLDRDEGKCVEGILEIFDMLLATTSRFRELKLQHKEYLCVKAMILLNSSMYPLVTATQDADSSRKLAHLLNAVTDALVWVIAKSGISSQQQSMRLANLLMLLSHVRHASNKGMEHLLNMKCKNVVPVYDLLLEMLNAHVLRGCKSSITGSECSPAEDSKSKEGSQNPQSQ
zebrafish Estrogen Receptor (ESR1), esr1 (gene 259252), sequence (P57717 whole entry, looked up, the tested form may be a part): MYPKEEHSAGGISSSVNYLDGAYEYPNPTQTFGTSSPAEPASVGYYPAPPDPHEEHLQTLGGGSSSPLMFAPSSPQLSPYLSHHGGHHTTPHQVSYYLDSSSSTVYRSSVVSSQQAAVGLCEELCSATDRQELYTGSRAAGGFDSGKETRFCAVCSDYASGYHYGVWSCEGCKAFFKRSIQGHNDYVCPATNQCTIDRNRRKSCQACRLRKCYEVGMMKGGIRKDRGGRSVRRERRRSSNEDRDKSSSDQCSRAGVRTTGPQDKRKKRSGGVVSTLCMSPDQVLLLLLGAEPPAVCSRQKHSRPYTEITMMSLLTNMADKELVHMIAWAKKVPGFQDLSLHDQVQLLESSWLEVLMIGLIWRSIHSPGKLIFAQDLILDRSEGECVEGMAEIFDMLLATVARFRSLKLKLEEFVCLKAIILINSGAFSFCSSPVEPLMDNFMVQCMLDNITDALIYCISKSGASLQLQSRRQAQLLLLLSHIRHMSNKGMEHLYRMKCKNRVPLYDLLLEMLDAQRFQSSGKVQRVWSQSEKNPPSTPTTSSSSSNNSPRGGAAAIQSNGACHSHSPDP

On to `Clc1ccc(C2(Cn3cncn3)CC(Br)CO2)c(Cl)c1` (configuration not stated), for which the result in assay [1] and in assay [2] was inactive.

As to `OCc1ccco1`, the molecule was called inactive in assay [1] and in [2].

With `C=C(C)C#N`, the molecule was called inactive in assay [1], in [2] and in assay [3].

`COc1cc(-c2ccc(N)c(OC)c2)ccc1N`: the AC50 was 27.1 µM (active) in [1]; 18.4 µM (active) and 22.3 µM (active) in assay [2].

In the case of `O=C1C2(Cl)C3(Cl)C4(Cl)C(Cl)(Cl)C5(Cl)C3(Cl)C1(Cl)C5(Cl)C24Cl` (configuration not stated), the AC50 in assay [4] is 1.93 µM (active); in assay [5], 2.24 µM (active); in assay [1] it was 7.07 µM (active); in [2] it was 7.14 µM (active); in assay [6], 0.271 µM (active); in assay [7], 0.0284 µM (active). Besides, the AC50 was 0.383 µM (active) in [8]; 10.4 µM (active) and 7.76 µM (active) and 8.91 µM (active) in assay [3]; 7.92 µM (active) with AR (gene 367) [11]. Also, the molecule was classed as inactive (with AR (gene 367) [9]; in [10]; in assay [12]).

`COc1cc(OC)nc(NC(=O)NS(=O)(=O)c2ncccc2C(=O)N(C)C)n1`: the AC50 in [1] was 1.74 µM (active).

`C[C@H]1CCCC(=O)CCC/C=C/c2cc(O)cc(O)c2C(=O)O1`: the AC50 in assay [1] is 30.3 µM (active); in assay [2], 31.3 µM (active) and 9.08 µM (active); with AR (gene 367) [11], 13.9 µM (active). Also, the molecule was classed as inactive (in assay [1]; with AR (gene 367) [9]).

In the case of `CC(C)(C)CC(C)(C)c1ccc(O)cc1`, the molecule was called inactive (in assay [13]; in assay [14]; with AR (gene 367) [9]; in assay [12]). Also, the AC50 in assay [4] is 1.7 µM (active); in assay [5], 2.75 µM (active); in [1] it was 10.4 µM (active); in assay [2], 8.78 µM (active); in [6], 1.86 µM (active); in assay [7], 2.21 µM (active). Moreover, the AC50 in [8] is 2.15 µM (active); in assay [3] it was 21.2 µM (active) and 21.4 µM (active) and 21.5 µM (active); in [15], 2.74 µM (active).

Consider `Oc1ccc(-c2ccccc2)cc1`, for which, in assay [1], the result was inactive. In addition, in [2], the AC50 was 1.1 µM (active).

Turning to `CC(=O)C=C(C)C`, the call in assay [1] and in assay [2] was inactive.

For `O=C(Cc1ccccc1)c1ccccc1`, the molecule was called inactive in assay [1] and in [2].

Regarding `Cc1ccc(N)cc1Cl`, the outcome in assay [1] and in assay [2] was inactive.

For `Fc1ccc(C2(Cn3cncn3)OC2c2ccccc2Cl)cc1` (configuration not stated), the outcome in [1] was inactive.

On to `CC(C#N)CCC#N` (configuration not stated), for which the molecule was called inactive in assay [1].

`CC1(C)CCC(Cc2ccc(Cl)cc2)C1(O)Cn1cncn1` (configuration not stated): the AC50 in [13] was 165 µM (active); in assay [4], 27.7 µM (active); in assay [5], 26.3 µM (active); in assay [7], 1.35 µM (active); in assay [17], 5.17 µM (active); in assay [3], 74.5 µM (active). Also, the call in [16], in [1], in assay [2], in assay [6], in [14] and in [8] was inactive. The molecule was called inactive in [12].

With `O=C(NCO)NCO`, the molecule was classed as inactive in [1] and in [2].

For `O=C1CCCN1`, in [1], the outcome was inactive.

For the molecule `CCC[CH2][Sn]([Cl])([Cl])[Cl]`, the outcome in assay [1] was inactive.

As a reminder, the AC50 is the midpoint of the concentration-response curve, whichever way the signal moves.
